Experimental data taken from the OligoGym collection.

The sequences below were run against LAMB4 (assay: pooled miR-30 sensor sort-seq; sequence = guide strand). Settings: shRNA.
Also: reference of the scale not given here.

Row | Sequence | sensor-assay potency score (higher = more potent)
1 | TTTAGCTGCATGATTTGTCTTC | -0.0764
2 | TTCAACACAGTTGTGAAGCTGA | 0.732
3 | TTAGCTGTTTAACTTTTCCTAA | -0.989
4 | TTTGACTGTAGAGTCTTGGGTA | 0.734
5 | TTTGTCTTCTAACAGAGTCATG | -1.42
6 | TTTGTTAGTCCTGTAGTGCTTG | 0.084

What follows are sequences tested against LAMC1 in the same assay as above. Settings: shRNA.

Row | Sequence | sensor-assay potency score (higher = more potent)
7 | TTGACTTCAAGTTCCTTCCCTC | 0.467
8 | TACATTTACATCTGCCACCTAC | -0.06
9 | TATGAGACTCTCTAATTCCTGG | -0.463
10 | TTCATCAGTACACAAGGCCTGC | -0.475
11 | TTCTTTTGGACAGCGCTCGCGA | -0.297
12 | TTCCTTTAGTCTATCCTCGAAG | -0.66
13 | TAGGACTTGAGAACTTTGGGAT | 0.474
14 | TCGTTCTTCATACACTCGCTTG | -1.26
15 | TTCGCTTGTTCATACTTCCTAT | 0.107
16 | TTGTCTTTGCAAACACATCTTC | -0.117
17 | TTTGCAATTACACACCAGCTTA | -0.786
18 | TTCAATATTACATTCATCTATG | -0.485

The sequences below were run against LANCL2 in the same assay as above. Settings: shRNA.

Row | Sequence | sensor-assay potency score (higher = more potent)
19 | TTTAATTTTGGTCTGGATCCGT | 0.159
20 | TTAACATATAGTAAATTCCAGC | -0.758
21 | AATCACATCGCTACACTCCATG | -1.26
22 | TAATAGCTGACTCACACACGGT | -0.857
23 | TATGAAATTATGAATGATCTTC | 0.142
24 | TGATTCTTGGCAGACAACCGAT | -0.954
25 | TTTCTTGGTCCACTTTTGCTGC | -1.18
26 | TTTCTGTCAAGGTTTCTTGGTC | -0.185
27 | TTTTGTGACACATTCCTGGGAC | 0.967
28 | AAGTTTTGTGACACATTCCTGG | 0.068
29 | TTTCAAGTACTTCTCCTCCTTA | -0.0935
30 | AATAATAGCATTGACTACCTCT | 0.441

These sequences were tested against LARP1B in the same assay as above. Settings: shRNA.

Row | Sequence | sensor-assay potency score (higher = more potent)
31 | TAGACTGTGTCTTAGATTGAGA | -0.454
32 | TAGGATCTTGTAACCTAGGTGT | 0.016
33 | TTTATTGAAGTGATCTCTGAGG | -0.332
34 | TTTCTTGACTCTCTGATCTTAC | -0.67
35 | TTTACTAATGAGATTTAGCTTC | -0.374
36 | TATCTCGCTTCCAACTTCGTGT | -0.146
37 | TAGTAATACATCATACTGGTAT | -0.0186
38 | TTCTACTTCTGTGCTATCCTTC | 0.509
39 | TGAAACATCAAATAACTTCTGA | 0.226
40 | TTCTTCTGAAGAACATAGCTGA | 0.273
